Reference: PubChem BioAssay (NCATS)
Records with an inconclusive call do not appear. Where a call stands in place of a potency, no number is given. Active and inactive are the calls of the source. Calls come from the whole dose curve; as a rule, active = well fitted curve in the direction sought with a large enough effect; inconclusive = small, poorly fitted or top-dose-only effect, or another doubt; inactive = no such curve, though single readings can be large; an effect the other way counts as inactive or inconclusive.

Columns and labels:
[1] = target: Aldehyde dehydrogenase, mitochondrial (Homo sapiens) (UniProt P05091); test: qHTS for Inhibitors of the Aldehyde Dehydrogenase Family (ALDH2) Primary screen (AID 2061308); note: nearly all actives have a fitted effect of over 55% in size
[2] = target: Retinaldehyde dehydrogenase 3 (Homo sapiens) (UniProt P47895); test: qHTS for Inhibitors of the Aldehyde Dehydrogenase Family (ALDH1A3) Primary screen (AID 2061315)

Compound	Potency [1]	Potency [2]
O=c1[nH]ccc2nc(-c3ccc(CN4CCC(c5nc(-c6ccccn6)n[nH]5)CC4)cc3)c(-c3ccccc3)cc12	inactive	inactive
CN1CCN(c2nnc(NC(=O)Nc3ccc(Cl)c(Cl)c3)s2)CC1	inactive	inactive
CCC(=O)NC(c1ccco1)c1cc(Cl)c2cccnc2c1O (centres undefined)	inactive	inactive
NC(=O)C1CCN(c2nc(-c3cccc(C(F)(F)F)c3)cs2)CC1	inactive	inactive
Cc1cc(C)nc(NC(=S)N2CCN(c3nnc(C(F)(F)F)s3)CC2)c1	inactive	inactive
NC(=O)c1cccc(C[C@H](C(=O)O)N2C(=O)c3ccc(C(=O)O)cc3C2=O)c1	inactive	inactive
COCCN(CCOC)c1nc(C)nc2c1nc(-c1ccccc1)n2CCCN1CCCCC1C (centres undefined)	inactive	inactive
Cn1cnc(CN=C2NC3=C(C(=O)CCC3)C(c3[nH]ncc3Cl)N2)c1 (centres undefined)	inactive	inactive
Cn1nnnc1Sc1ncnc2scc(-c3ccc(N)cc3)c12	inactive	inactive
Cc1ccc(-c2ccc(CNc3nc(-c4ccccc4C(C)C)ncc3F)cc2)cn1	inactive	inactive
O=S1(=O)N=C(Oc2cccc(Br)c2)c2ccccc21	inactive	inactive
COc1ccc(CN(Cc2ccccc2)C(=O)c2ccc(OC)cc2O)cc1	inactive	inactive
O=C(O)c1ccc(CSc2nnc(-c3cccc(S(=O)(=O)NC4CCCC4)c3)n2-c2ccc(F)cc2)cc1	inactive	inactive
O=c1c2ccccc2nc2sc(Nc3cccc(N4CCN5CCCCC5C4)c3)nn12 (centres undefined)	inactive	inactive
C=C1C(=O)OC2CC(C)=C(C(C)CCCOC(C)=O)C(OC(=O)CC(C)CC)C12 (centres undefined)	inactive	inactive
Cc1ccc(C(=O)N2CCc3cc(-c4nc(NC(=O)Cc5ccc6c(c5)OCO6)sc4C)ccc32)cc1	inactive	inactive

Compound	Potency [1]	Potency [2]
C[C@@H]1C[C@@H](O)[C@@]23CO[C@@H](O)[C@@H]2CCC[C@@H]3[C@@]12C[C@@H](c1ccoc1)OC2=O	inactive	inactive
CC(C)(C)OC(=O)NCC(=O)NNC(=O)c1nc2ccccc2[nH]1	inactive	inactive
CN1[C@@H]2CC[C@H]1CC(OC(c1ccccc1)c1ccccc1)C2 (some centres undefined)	inactive	inactive
Cc1cc(C)c(S(=O)(=O)Nc2cccc3cccnc23)c(C)c1	inactive	inactive
CC(C)(C)CNc1ncnc2ccc(-c3ccc(C(=O)O)o3)cc12	inactive	inactive
Nc1nc(Nc2cc(F)cc(F)c2)nc(NC2CCCC2)n1	inactive	inactive
O=C(Nc1ccc(F)nc1)Nc1nnc(-c2ccncc2)s1	inactive	inactive
CCOc1ccccc1OCCNC(C)Cc1ccc(OC)c(S(N)(=O)=O)c1 (centres undefined)	inactive	inactive
O=c1[nH]c(CCl)nc2sc3c(c12)CCC3	inactive	inactive
CCc1ccc(NC(=O)c2cnn3c(C)cc(C)nc23)cc1	inactive	inactive
COc1ccc(C2Nc3ccccc3C(=O)N2Cc2ccccc2)cc1COc1cccc(C)c1 (centres undefined)	inactive	inactive
O=C(Cc1ccc(Cl)c(Cl)c1)Nc1ccc([S+](=O)([O-])Nc2ccc([N+](=O)[O-])cc2)cc1	inactive	inactive
CCNC(=O)c1ccc(-c2ccc3ncnc(NCC(C)(C)C)c3c2)o1	inactive	inactive
Fc1cc(Nc2nc(-c3ccncc3)nc3ccccc23)ccc1-c1cccnc1	inactive	inactive
Cn1ncc(Cl)c1C1N=C(Nc2nc3ccccc3o2)NC2=C1C(=O)CCC2 (centres undefined)	inactive	inactive
CC(C)c1ccccc1-c1nc(NCc2ccc(-c3cccnc3)cc2)c2cccn2n1	inactive	inactive
